In PubChem BioAssay:
Values without a mark were called inactive. No rule for the calls is given here.

The molecules below were run against Pantothenate synthetase (Mycobacterium tuberculosis (strain ATCC 25618 / H37Rv)) (UniProt P9WIL5) (assay: Recombinant Mtb pantothenate synthetase (PanC) inhibitors, coupled enzyme, confirmatory (AID 375;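 also: 0% = full reaction with vehicle and 100% = no enzyme background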)). Conditions: coupled enzyme assay; at 10 µM, stronger effect = higher value.
Sequence of Pantothenate synthetase (Mycobacterium tuberculosis (strain ATCC 25618 / H37Rv)) (P9WIL5 whole entry, looked up): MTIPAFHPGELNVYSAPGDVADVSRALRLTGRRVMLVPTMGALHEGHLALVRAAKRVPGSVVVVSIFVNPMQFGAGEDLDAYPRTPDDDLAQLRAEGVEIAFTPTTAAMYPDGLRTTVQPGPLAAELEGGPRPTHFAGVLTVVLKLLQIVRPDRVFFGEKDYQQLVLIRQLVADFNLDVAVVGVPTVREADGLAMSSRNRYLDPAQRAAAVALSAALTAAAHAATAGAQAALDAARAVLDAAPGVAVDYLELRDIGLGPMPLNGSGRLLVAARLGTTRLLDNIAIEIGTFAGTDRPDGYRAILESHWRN

`CS(=O)(=O)NCc1nnc(SCC(=O)NC2CCCCC2)n1-c1ccc(F)cc1` and `O=C(CSCc1ccc(F)cc1)NC1CCCC1` are the same in inhibition: 0% for the first, 0% for the second.

Going from `Nc1cc(-c2ccccc2)ccc1O` to `Cc1nn(C(=O)c2ccc3c(c2)OCO3)c(N)c1-c1ccccc1`, the inhibition falls from 1% to 0%.

Going from `OCc1cn(-c2ccccc2)nc1-c1ccc2c(c1)OCCO2` to `Cc1ccc2nc(CSc3nnc(-c4ccco4)n3-c3ccccc3)cc(=O)n2c1`, the inhibition rises from 0% to 4%.

Compared with `CCn1nc(C(=O)OCC(=O)c2cc(C)n(Cc3cccs3)c2C)c2ccccc2c1=O`, `Cn1c(=O)c2ccccc2n(Cc2ccccc2F)c1=O` is lower in inhibition: 1% for the first, 0% for the second.

`Cc1cnc(NC(=O)CSc2nnc(-c3ccccc3)n2Cc2ccccc2)s1` and `Cc1ccc(NC(=O)CSc2nnc(-c3ccncc3)n2C)cc1C` are the same in inhibition: 0% for the first, 0% for the second.

Compared with `O=C(CNC(=O)c1ccccc1C(=O)O)c1ccccc1`, `Cc1cccc(Nc2ccccc2C(=O)O)c1C` is higher in inhibition: 0% for the first, 4% for the second.

First: CCOC(=O)C1CCCN(S(=O)(=O)c2cccs2)C1 (stereo not given)
Second: Nn1c(SCC(=O)Nc2ccc(S(=O)(=O)N3CCCC3)cc2)nnc1C(F)(F)F
The inhibition of the first is higher: 6% for the first, 0% for the second.

`Cc1c(N(C)C)nc2ccccc2c1N` and `Cc1cc(Cl)ccc1OCC(=O)Nn1c(C)ccc1C` are the same in inhibition: 0% for the first, 0% for the second.

Compared with `Cc1ccc(S(=O)(=O)N2CCN(CCO)CC2)cc1-c1nnc2c3ccccc3c(C)nn12`, `CCn1c(=O)cc(OCC(=O)NCCCN2CC(C)CC(C)C2)c2ccccc21` (stereo not given) is higher in inhibition: 0% for the first, 3% for the second.

`CC(=O)OCC(=O)[C@@]1(OC(C)=O)[C@@H](C)C[C@H]2[C@@H]3C[C@H](F)C4=CC(=O)C=C[C@]4(C)[C@@]3(F)[C@@H](O)C[C@@]21C` and `COc1cc2c3c(c1)/C(=C1/SC(NC(C)=O)=NC1=O)C(=O)N3C(C)(C)C=C2C` are the same in inhibition: 0% for the first, 0% for the second.

`O=C(NCc1ccccc1)C1CCCN1S(=O)(=O)c1cccc2cccnc12` (stereo not given) and `O=C(NC1CCCCC1)C(c1ccccc1)N(Cc1ccco1)C(=O)Cn1cnc2ccccc21` (stereo not given) are the same in inhibition: 0% for the first, 0% for the second.

Going from `CC(=O)Nc1ccc(NS(=O)(=O)c2ccc(Cl)c(C(=O)O)c2)cc1` to `NS(=O)(=O)c1ccc(C(=O)O)cc1`, the inhibition falls from 1% to 0%.

`CCOC(=O)Cn1nnc(-c2ccc(SC)cc2)n1` and `Cc1ccc(Nc2nc(CSc3nnnn3C)cs2)cc1` are the same in inhibition: 0% for the first, 0% for the second.

Going from `NS(=O)(=O)c1cc2c(cc1C(F)(F)F)NCNS2(=O)=O` to `O=C(NCc1ccco1)c1cnn2c(C(F)(F)F)cc(-c3ccco3)nc12`, the inhibition rises from 2% to 4%.

`CCc1c(C)c2ccc(OCC(=O)OC)cc2oc1=O` and `Cc1sc2nc(SCC(=O)NCCO)n(C)c(=O)c2c1C` are the same in inhibition: 0% for the first, 0% for the second.

Compared with `COc1ccc(Nc2ncc3c(n2)CC(c2ccc(OC)cc2)CC3=O)cc1` (stereo not given), `COc1nc(-c2ccc(Cl)cc2)ccc1-c1noc(-c2ccncc2)n1` is higher in inhibition: 3% for the first, 4% for the second.

Compared with `N#Cc1cnn(Cc2ccc(Cl)cc2)c1N`, `COc1ccc(-c2noc(-c3cc(Cl)ccc3Cl)n2)cc1OC` is higher in inhibition: 0% for the first, 2% for the second.

Going from `Cc1n[nH]c(C)c1N1C(=O)c2cccc3cc(Br)cc(c23)C1=O` to `COc1ccc(NC(=O)CSc2nnc(Cc3cccn3C)n2-c2ccc(F)cc2)cc1OC`, the inhibition falls from 6% to 0%.

`c1ccc(Cn2nnnc2CN2CCCC2)cc1` and `C=CCn1c(CC#N)nnc1N1CCOCC1` are the same in inhibition: 0% for the first, 0% for the second.

`CC12CCC(C(=O)N3CCN(C(=O)C45CCC(C)(C(=O)O4)C5(C)C)CC3)(OC1=O)C2(C)C` and `CC1CCC(NC(=O)C2CCN(c3cnccn3)CC2)CC1` (stereo not given) are the same in inhibition: 0% for the first, 0% for the second.
